TGFb inhibitor = TGF-b pathway inhibition; HepG2 CAGA-GFP TGF-b/SMAD3 reporter, GFP fluorescence, 18 h; TGF-beta stimulated, 500 pg/mL final; Potency, µM (titrated, usually from 46.1 µM), for inactives: at the top dose activity, negative = inhibition, actives largely listed as inhibitors; 410,000 compounds, 1.2% hits; also: % is scaled to controls: 0 for no effect and ±100 for the full control effect; nearly all actives have a fitted effect of over 65% in size
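Inhibition was scored as loss of TGF-beta-induced (500 pg/mL final, 18 hours, 37 degrees C) GFP in HEPG2 cells carrying a CAGA-GFP reporter, in DMEM with 1% FBS. Well GFP was summed per cell; Activity was normalised to unstimulated and stimulated DMSO wells, then concentration-response fitting.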
HepG2 viability = HepG2 cytotoxicity, counter-screen for TGF-b inhibitors. HepG2 CAGA-GFP viability, ATP luminescence, 18 h. Potency, µM (top dose mostly 46.1 µM), without a hit: top-dose activity change, negative = cytotoxicity, hits mostly cytotoxic. 410,000 compounds, 0.76% hits. AID 588856
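HepG2 CAGA-GFP cells (1000/well, DMEM with 1% FBS) received compound, then TGF-beta at 500 pg/mL final, and were incubated 18 hours at 37 degrees C. Viability was read by CellTiter-Glo luminescence. Media-only wells were set as complete cell-killing and DMSO as no toxicity.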
KB-3-1 tox = KB-3-1 parental cell cytotoxicity; KB-3-1 viability, CellTiter-Glo ATP luminescence, 72 h; Potency, µM (titrated, usually from 46.1 µM), hits mostly cytotoxic; 400,000 compounds, 1.4% hits; AID 1347075; also: % is scaled to controls: 0 for no effect and ±100 for the full control effect; nearly all actives have a fitted effect of over 60% in size
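Multi-concentration cytotoxicity screen in KB-3-1 cells grown in DMEM lacking phenol red with 10% FBS. After 72 h at 37 °C with compound, ATP-dependent luminescence was recorded.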
HT1080-NT tox = kills 2HG-producing HT-1080-NT fibrosarcoma cells; HT-1080-NT fibrosarcoma viability, CellTiter-Glo ATP luminescence, 48 h; Potency, µM (doses to about 46.1 µM), inactives show top-dose activity, negative = less viability, hits mostly cytotoxic; 360,000 compounds, 1.6% hits; AID 686970;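 also: NT is the 2HG producing partner of a matched IDH1 knockdown line; 0% = DMSO-treated cells and -100% = media-only wells without cells; nearly all actives have a fitted effect of over 55% in size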
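750 cells/well, RPMI + 5% FBS; 2 h settle, compound pin-transfer, 48 h at 37 degrees C. CellTiter-Glo 10 min RT, luminescence. Normalized to DMSO and media-only wells.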
HT1080 IDH1KD tx = kills HT-1080 cells with IDH1 knockdown | 360,000 compounds, 2% hits | AID 686971 | Potency, µM (doses to about 46.1 µM), for inactives: at the top dose activity, negative = toxicity, usual class: cytotoxic | HT-1080 IDH1 knockdown viability, ATP luminescence, 48 h;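 also: 0% = DMSO wells and -100% = cell-free medium wells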
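Assay cells: HT-1080 with IDH1 knockdown, 750 per well, RPMI/5% FBS. Exposure: 48 h at 37 °C following 2 h pre-incubation. Read: CellTiter-Glo luminescence; fitted concentration-response, curve class assigned.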
KB-V1 cytotox = KB-V1 MDR subline cytotoxicity. KB-V1 MDR cells viability, CellTiter-Glo, 72 h. AID 1347076. Potency, µM (doses to about 46.1 µM), hits mostly cytotoxic. 400,000 compounds, 3.4% hits; also: % is scaled to controls: 0 for no effect and ±100 for the full control effect; nearly all actives have a fitted effect of over 60% in size
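Luminescent ATP read-out (CellTiter-Glo, 10 min) measures survival of drug-selected KB-V1 MDR cells after 72 h, 37 degrees C compound exposure. Medium: phenol-red-free DMEM, 10% FBS. Values from fitted concentration-response curves.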
The depositor's hits bear a star; i = inactive; ? = inconclusive; / = no result given; ! = not active in a repeat. Shown are actives, neighbours in structure and some others; about 6.6% of the full set was active somewhere. Calls follow the shape of the dose curve; as a rule, active = well fitted curve in the direction sought with a large enough effect; inconclusive = small, poorly fitted or top-dose-only effect, or another doubt; inactive = no such curve, though single readings can be large; an effect the other way counts as inactive or inconclusive. Potency is read from the fitted curve at half-maximal effect.

SMILES | TGFb inhibitor | HepG2 viability | KB-3-1 tox | HT1080-NT tox | HT1080 IDH1KD tx | KB-V1 cytotox
Cc1ccc(NC(=O)CCc2c(C)nc3c(-c4ccc(F)cc4)c(C)nn3c2C)cc1F | -4% | 5% | i | / | / | i
COC(=O)C1=C(O)C(C(=O)OC)C(c2ccc(C)cc2)C(C#N)(C#N)C1c1ccc(C)cc1 (centres undefined) | -7% | -2% | 7.3µM* | -24% | -26% | ?
Cc1cc(C)n2c(SCC(=O)NCc3ccco3)nnc2n1 | -10% | 1% | i | 8% | 12% | i
CC1C(=O)CC(c2ccccc2)N(C)C1c1ccccc1 (centres undefined) | 2% | -2% | i | -26% | -1% | i
CCOC(=O)C1(S(=O)(=O)c2ccc(Cl)cc2)CCN(Cc2ccc(Cl)cc2)CC1 | -20% | -24% | ? | -28% | -29% | 8.2µM*
Fc1cc2nccnc2cc1N1CCSCC1 | 23% | 0% | i | 17% | -1% | i
CN(Cc1ccccc1)C1=CC(=[N+]2CCCCC2)CC(C)(C)C1 | 11µM* | -26% | ? | ? | ? | i
CCOc1cc2[nH]c(=O)n(CCC(=O)N3CCN(c4cccc(Cl)c4)CC3)c(=O)c2cc1OCC | 2% | 2% | i | / | / | i
Cc1csc2sc(-c3ccnc(SCC(=O)NCc4ccccc4)n3)c(C)c12 | ? | -5% | ? | 3.3µM* | 2.3µM* | 5.8µM*
COc1ccc(CCNC(=O)Cc2c(C)c3c(cc(C)c4c(C)coc43)oc2=O)cc1OC | -4% | 1% | / | / | / | /
CCc1cccc(C)c1NC(=O)c1cc(C)nc2c1c(C)nn2-c1cccc(Cl)c1C | -1% | 0% | i | / | / | i
CCCN1CCN(C(=O)C2CCN(S(=O)(=O)c3c(C)noc3/C=C/c3ccc(C)cc3)CC2)CC1 | ? | -61% | 26µM* | 16µM* | ? | ?
Cc1cc(Nc2nc3ccccc3nc2Cl)n(-c2ccccc2)n1 | -11% | -1% | ? | ? | 13µM* | 13µM*
COc1ccc(C(CCN2CCCCC2)c2c(OC)cc(OC)c3c(-c4ccccc4)cc(=O)oc23)cc1 (centres undefined) | ? | 18µM*! | ? | -28% | -14% | i
CCOc1ccccc1NC(=O)c1cnn2c(C(F)F)cc(-c3ccccc3)nc12 | 0% | -27% | 18µM* | / | / | i
CC1CCN(Cc2c(C(=O)N/N=C/c3cc(Cl)ccc3O)nnn2-c2nonc2N)CC1 | ? | -9% | 2.1µM* | ? | 4.1µM* | ?
CCc1cc2c(cc3c(=O)n(CC(=O)NC(C)C)nc(CC)n32)s1 | 0% | -6% | / | / | / | /
C=CS(=O)(=O)c1c2cc(OC)ccc2nc2ccc(OC)cc12 | ? | 14µM* | ? | ? | ? | 21µM*
CCN(CC)CCNCc1ccc(-c2ccc(Cl)cc2)o1 | -1% | -32% | i | 16µM* | ? | i
CN1CCN(/C=N/c2c(C#N)cnn2Cc2ccccc2)CC1 | 1% | 5% | i | -14% | -4% | 10µM*
CCOc1ccc(-c2cc(C(=O)O)c3ccccc3n2)c(OCC)c1 | 6% | -21% | i | 14µM* | 7.1µM* | i
COc1cc(S(=O)(=O)NCCc2c(C)[nH]c3ccc(C)cc23)ccc1Br | ? | -65% | i | / | / | i
Cc1cc2c(cc1NC(=O)c1ccccc1C)n(C)c(=O)c(=O)n2C | ? | -9% | i | / | / | i
O=C(c1ccc2c(=O)n(-c3ccccc3)c(=O)[nH]c2c1)N1CCN(Cc2cccs2)CC1 | 28% | 9% | i | / | / | i
CC(C)=CCC[C@H](C)C[C@@H]1Cc2[nH][nH]c(=O)c2[C@H](c2ccc(Cl)cc2)O1 | / | / | i | -1% | 1% | i
SMILES | TGFb inhibitor | HepG2 viability | KB-3-1 tox | HT1080-NT tox | HT1080 IDH1KD tx | KB-V1 cytotox
O=C(Nc1ccc2nc(SCC(=O)N3CCCc4ccccc43)sc2c1)c1ccccc1 | 0% | -52% | / | / | / | /
COc1ccc(-c2noc(CSc3nnc(Cc4ccccc4)n3-c3ccc(F)cc3)n2)cc1 | 16µM* | -36% | i | / | / | ?
CCSc1nnc(-c2ccc(S(=O)(=O)NCc3cccs3)cc2)o1 | ? | -20% | i | -2% | ? | 21µM*
Cc1cc(C)nc(-n2nc(C)cc2NC(=O)CN2CCCC2)n1 | -13% | -2% | i | 15% | 1% | i
O=C(c1cc(-c2ccncc2)nc2ccccc12)N1CCN(c2ccccn2)CC1 | 38% | -18% | 13µM* | 7.9µM* | 5.6µM* | ?
CC1=C(C(=O)Nc2ccc(Cl)cc2)C(C(C)C)n2nc(SCc3ccc(Cl)cc3)nc2N1 (centres undefined) | 5% | -23% | i | / | / | i
COc1ccc(/C=C(\C#N)C(=O)NCC2CCCO2)cc1OC (centres undefined) | 5% | -10% | i | 1% | 6% | i
Cc1c(NC(=O)C(F)(F)F)ccc2nc3c(=O)n(C)c(=O)n(C)c3nc12 | 16% | -41% | i | / | / | 13µM*
CCCc1cc2c(c(NC(C)=O)n1)c(=O)oc1ccccc12 | -6% | -12% | i | -6% | -6% | 13µM*
CCOc1ccccc1NC(=O)Cn1c(=O)n(-c2ccc(Cl)cc2)c(=O)c2oc3ccccc3c21 | -4% | 3% | / | / | / | /
N=c1ccn(CC(=O)c2ccc(-c3ccccc3)cc2)cc1 | ? | -26% | 5.2µM* | ? | 16µM* | i
Cc1cc(C)c(NC(=O)c2c(C)oc3c2C2=NCCN2C=N3)c(C)c1 | ? | 1% | i | / | / | i

Screens (PubChem BioAssay)
